# In PubChem BioAssay:
# For part of these data: Measured potencies and affinities stand elsewhere. Records with an inconclusive call do not appear. The source made the active and inactive calls. Unless noted, how the calls were made is not given here.
# Experiments:
# [1] = tested on: XIP peptide (Xip251-270) binding; assay: small-molecule binders of XIP peptide, primary screen, biochemical, small-molecule microarray, fluorescence 635/667 nm, 0.1 µg/mL protein (AID 1182); conditions: fluorescent protein binding, 635 nm; higher = more signal, called active from +8 up or from −8 down unless noted
# XIP peptide (Xip251-270) = assay: small-molecule binders of XIP peptide, primary screen, biochemical, small-molecule microarray, fluorescence 635/667 nm, 0.5 µg/mL protein (AID 1183); conditions: small-molecule microarray binding, fluorescence 635 nm; higher = more signal
# [2] = Plasmodium falciparum growth inhibition, primary screen, strain 3D7, DAPI fluorescence, 100 nL (AID 1184);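 further: parasites grown inside human red blood cells in medium with human serum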; conditions: P. falciparum 3D7 growth, 3 d, higher = more signal
# [3] = target: Homeobox protein Hox-A13 (Mus musculus) (UniProt Q62424); assay: inhibitors of HoxA13-DNA binding, primary screen, biochemical, fluorescence polarization, labeled oligonucleotide (AID 1185); conditions: 15 min; higher = more signal, called active from +8 up or from −8 down unless noted
# Chain of Homeobox protein Hox-A13 (Mus musculus) (Q62424 whole entry, looked up): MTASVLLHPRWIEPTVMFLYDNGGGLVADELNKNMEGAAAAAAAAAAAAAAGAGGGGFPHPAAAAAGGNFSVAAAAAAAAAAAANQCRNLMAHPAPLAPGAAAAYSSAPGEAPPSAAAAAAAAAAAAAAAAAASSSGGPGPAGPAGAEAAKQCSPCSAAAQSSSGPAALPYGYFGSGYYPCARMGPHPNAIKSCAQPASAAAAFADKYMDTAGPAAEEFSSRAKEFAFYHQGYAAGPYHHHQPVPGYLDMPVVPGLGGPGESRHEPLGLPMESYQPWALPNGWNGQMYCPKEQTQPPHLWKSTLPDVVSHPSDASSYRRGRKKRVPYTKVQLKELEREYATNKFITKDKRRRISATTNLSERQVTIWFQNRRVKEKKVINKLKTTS
# [4] = inhibitors of hydroxyurea-induced Chk1 phosphorylation, primary screen, imaging, HeLa, phospho-Chk1 antibody, percent positive cells (AID 1186); conditions: hydroxyurea-induced phospho-Chk1 immunofluorescence imaging, higher = more signal
# [5] = inhibitors of hydroxyurea-induced Chk1 phosphorylation, primary screen, imaging, HeLa, phospho-Chk1 nuclear intensity (AID 1187); conditions: hydroxyurea-induced phospho-Chk1 immunofluorescence imaging, higher = more signal
# [6] = target: Adenosylmethionine-8-amino-7-oxononanoate aminotransferase (Mycobacterium tuberculosis (strain ATCC 25618 / H37Rv)) (UniProt P9WQ81); assay: inhibition of purified M. tuberculosis BioA – biochemical, plate reader, cherry-pick samples, dose response (AID 651683)
# Chain of Adenosylmethionine-8-amino-7-oxononanoate aminotransferase (Mycobacterium tuberculosis (strain ATCC 25618 / H37Rv)) (P9WQ81 whole entry, looked up): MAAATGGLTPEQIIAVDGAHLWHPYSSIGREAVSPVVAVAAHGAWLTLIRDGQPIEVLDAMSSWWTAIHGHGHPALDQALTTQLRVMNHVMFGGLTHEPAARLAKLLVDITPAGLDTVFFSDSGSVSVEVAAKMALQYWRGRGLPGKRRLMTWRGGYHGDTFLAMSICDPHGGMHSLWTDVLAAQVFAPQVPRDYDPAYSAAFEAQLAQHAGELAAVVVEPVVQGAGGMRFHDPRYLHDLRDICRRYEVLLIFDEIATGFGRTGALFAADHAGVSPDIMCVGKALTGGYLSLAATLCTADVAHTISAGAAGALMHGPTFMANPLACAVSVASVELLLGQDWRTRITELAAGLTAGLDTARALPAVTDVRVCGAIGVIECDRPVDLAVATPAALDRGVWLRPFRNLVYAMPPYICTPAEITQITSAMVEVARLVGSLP
# [7] = cytotoxicity in PAX8-dependent RMG-1 cells, dose response, cell-based, cherry-pick (AID 687029;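 active means signal drop whose fitted half-maximal concentration is at most twice the top valid dose, in every test run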;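 further: cells exposed to compound for 96 hours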)
# [8] = cytotoxicity in IOSE-T80 ovarian epithelial cells, dose response, selectivity assay for PAX8 inhibitor project, cell-based, cherry-pick (AID 687032;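 active means fitted half-maximal concentration for viability loss no higher than twice the top valid dose, in every repeat run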;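 further: cells exposed to compound for 96 h before reading; 0% = neutral control wells and -100% = 2 µM mitoxantrone kill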)
# [9] = inhibitors of CMV-promoter luciferase reporter, dose response, counter-screen for Pax8 inhibitor project, cell-based, HEK293, luminescence, dry powder (AID 743020;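 active means signal-lowering compounds whose fitted half-maximal concentration is at or below twice the top tested dose in every run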;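 further: HEK293 cells stably expressing the CMV luciferase reporter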)
# [10] = non-specific cell cytotoxicity, dose response, cytotoxicity control for PAX8 inhibitor project, plate reader, dry powder samples (AID 743021)
# [11] = Cryptococcus neoformans growth inhibition, dose response, Alamar Blue, cherry-picks (AID 686998;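 active means falling signal with fitted half-maximal potency no higher than twice the top valid tested dose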)
# [12] = HepG2 cell cytotoxicity, dose response, cytotoxicity control, cherry-picks, set 2 (AID 687002;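 active means a dose-response fit showing signal loss, with half-maximal concentration no higher than twice the top tested dose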)
# [13] = HeLa cell cytotoxicity, dose response, cytotoxicity control, ATP luminescence, cherry-pick samples (AID 687004;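 active means a fitted half-maximal concentration no higher than twice the top valid tested dose, with signal falling as cells die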;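 further: 0% = neutral control median and -100% = staurosporine 10 µM control median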)
# [14] = inducers of Cryptococcus neoformans cell lysis, dose response, AK release luminescence, cherry-picks (AID 687000;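 active means fitted dose curve reaches 40% lysis signal rise at or below the highest valid concentration tested for that sample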;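 further: luminescent detection of adenylate kinase leaking from lysed yeast; 0% = median neutral control signal and 100% = double that signal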)
smiles,measurement,setting,value
CCCC=C(CCC)[C@@H](NP(=O)(c1ccccc1)c1ccccc1)c1ccccc1,composite z-score,[1],0.147 (inactive)
same,composite z-score,XIP peptide (Xip251-270),0.158
same,z-score,[2],-0.81
same,z-score,[3],-1.64 (inactive)
same,z-score,[4],0.17 (inactive)
same,z-score,[5],0.404 (inactive)
C[C@H]1O[C@H]2C3=C(C(=O)[C@@H]4O[C@@H]4[C@@H]3O)[C@@H]1[C@@H]1[C@@H](C)OC=C3[C@@H](O)[C@H]4O[C@H]4C(=O)[C@]312,composite z-score,[1],-0.7 (inactive)
same,composite z-score,XIP peptide (Xip251-270),0.938
same,z-score,[2],-1.58
same,z-score,[3],-0.276 (inactive)
CN1CCC(c2ccc(CO)cc2)=CC1c1cccs1 (stereo not given),composite z-score,[1],0.219 (inactive)
same,composite z-score,XIP peptide (Xip251-270),0.171
same,z-score,[2],-1.99
same,z-score,[3],-4.11 (inactive)
same,z-score,[4],0.126 (inactive)
same,z-score,[5],-0.0255 (inactive)
CCc1cc2c(nc1CC)CCN(CCC(C)=NOC)C2,composite z-score,[1],0.341 (inactive)
same,composite z-score,XIP peptide (Xip251-270),-0.0832
same,z-score,[2],-1.21
same,z-score,[3],-3.29 (inactive)
CCCc1cc2c(n1Cc1ccc(C)cc1)C(C)C1CN(C(=O)c3ccccc3)C(C)(C(=O)OC)C21 (stereo not given),composite z-score,[1],0.707 (inactive)
same,composite z-score,XIP peptide (Xip251-270),0.73
same,z-score,[2],-0.0901
same,z-score,[3],-2.8 (inactive)
same,z-score,[4],-0.364 (inactive)
same,z-score,[5],0.0089 (inactive)
COC(=O)[C@H]1[C@H](c2ccccc2)C(=O)[C@]2(O)c3ccccc3O[C@@]12c1ccccc1,composite z-score,[1],-0.013 (inactive)
same,composite z-score,XIP peptide (Xip251-270),0.364
same,z-score,[2],0.332
same,z-score,[3],-0.116 (inactive)
CCOC(=O)[C@H]1CC=C2C(=O)Oc3ccc(Br)cc3[C@@H]21,composite z-score,[1],0.874 (inactive)
same,composite z-score,XIP peptide (Xip251-270),0.694
same,z-score,[2],-0.5
same,z-score,[3],-6.05 (inactive)
same,z-score,[4],0.439 (inactive)
same,z-score,[5],0.286 (inactive)
COC(=O)[C@H]1[C@@H](O)[C@@]2(O)c3c(OC)cc(OC)cc3O[C@@]2(c2ccc(OC)cc2)[C@@H]1c1ccccc1,composite z-score,[1],-0.119 (inactive)
same,composite z-score,XIP peptide (Xip251-270),0.914
same,z-score,[2],-1.26
same,z-score,[3],-0.0317 (inactive)
c1ccc(-c2cc3c(nc2-c2ccccc2)CCNC3)cc1,composite z-score,[1],0.236 (inactive)
same,composite z-score,XIP peptide (Xip251-270),0.0762
same,z-score,[2],-0.295
same,z-score,[3],-0.372 (inactive)
COc1cc2c(cc1O)C(C)N(C)CC2 (stereo not given),composite z-score,[1],-0.191 (inactive)
same,composite z-score,XIP peptide (Xip251-270),0.229
same,z-score,[2],-0.563
same,z-score,[3],-0.569 (inactive)
same,z-score,[4],-0.0732 (inactive)
same,z-score,[5],0.363 (inactive)
COc1cc2c(cc1O)C=[N+](C)CC2,composite z-score,[1],-1.21 (inactive)
same,composite z-score,XIP peptide (Xip251-270),-0.417
same,z-score,[2],-0.0765
same,z-score,[3],-2.14 (inactive)
same,z-score,[4],-0.663 (inactive)
same,z-score,[5],-0.875 (inactive)
COC(=O)[C@@]1(Cc2ccc(F)cc2)[C@H]2c3cc(C(=O)N(C)C)[nH]c3C[C@H]2CN1C(=O)c1ccccc1,composite z-score,[1],0.614 [setting not given] (inactive)
same,composite z-score,XIP peptide (Xip251-270),0.17
same,z-score,[2],0.412
same,z-score,[3],-4.26 [setting not given] (inactive)
same,z-score,[4],1.11 (inactive)
same,z-score,[5],0.831 (inactive)
O=C(O)CSc1ncnc2scc(-c3ccc(Br)cc3)c12,outcome,[6],inactive
C=C(CC1(C(C)NP(=O)(c2ccccc2)c2ccccc2)CC1)c1ccccc1 (stereo not given),composite z-score,[1],-0.131 (inactive)
same,composite z-score,XIP peptide (Xip251-270),0.858
same,z-score,[2],-1.1
same,z-score,[3],-5.49 (inactive)
same,z-score,[4],0.137 (inactive)
same,z-score,[5],0.321 (inactive)
CC(Oc1cc2oc(=O)c3c(c2cc1Cl)CCC3)C(=O)NCc1cccnc1 (stereo not given),outcome,[6],inactive
CC1=C(N2CC2)C(=O)C(CO)=C(N2CC2)C1=O,outcome,[7],inactive
same,outcome,[8],inactive
same,outcome,[9],inactive
N#Cc1ccc(-c2ccc3c(c2)[C@@H]2[C@@H](CCN2C(=O)c2ccc(F)cc2)[C@@H](CO)N3)cc1,outcome,[6],inactive
CN1c2ccc(-c3cccc(F)c3)cc2[C@@H]2[C@@H](CCN2C(=O)c2ccncc2)[C@H]1CO,outcome,[6],inactive
COc1ccc(-n2nnnc2C(CCc2ccccc2)N2CCC(n3c(=O)[nH]c4ccccc43)CC2)cc1 (stereo not given),outcome,[7],inactive
O=C(CN1C(=O)/C(=C/c2cccc(Br)c2)SC1=S)Nc1cccnc1,outcome,[6],inactive
Nc1cc(C(=O)O)ccc1Nc1ccccc1,outcome,[6],inactive
O=C(c1ccncc1)N1CC[C@@H]2[C@@H](CO)Nc3ccc(Br)cc3[C@@H]21,outcome,[6],inactive
CSCCC(c1nnnn1-c1ccc2c(c1)OCCO2)N1CCC(n2c(=O)[nH]c3ccccc32)CC1 (stereo not given),outcome,[7],inactive
same,outcome,[8],inactive
same,outcome,[9],inactive
same,outcome,[10],inactive
CCOc1ccc(-n2c(SCC(N)=O)nc3c(c2=O)SCC3)cc1,outcome,[6],inactive
CC1=C(O)C(=O)C=C2C1=CC=C1C2(C)CCC2(C)C3CC(C)(C(=O)O)CCC3(C)CCC12C (stereo not given),outcome,[7],inactive
same,outcome,[8],inactive
same,outcome,[9],inactive
Cc1ccc(S(=O)(=O)N(C)C)cc1NC(=O)CSc1nncs1,outcome,[6],inactive
C[C@@H]1CN([C@@H](C)CO)C(=O)CCCn2nncc2CO[C@H]1CN(C)C(=O)Oc1cccc2ccccc12,outcome,[11],inactive
same,outcome,[12],inactive
same,outcome,[13],inactive
COC(=O)C1=C(C(=O)OC)C2OC1c1cc3ccccc3cc12,outcome,[7],inactive
same,outcome,[8],inactive
CC1=CC(C)CC(C)OC(=O)CC(c2ccc(O)cc2)NC(=O)C(Cc2c(Br)[nH]c3ccccc23)N(C)C(=O)C(C)NC(=O)C(C)C1 (stereo not given),outcome,[7],inactive
same,outcome,[8],inactive
same,outcome,[9],inactive
same,outcome,[10],inactive
O=c1[nH]c(CN2CC=C(c3ccccc3)CC2)nc2cc(C(F)(F)F)ccc12,outcome,[14],inactive
same,outcome,[12],inactive
same,outcome,[13],inactive
O=C(C[C@H]1C[C@H]2c3cc(NC(=O)c4cccnc4)ccc3O[C@H]2[C@H](CO)O1)NCc1ccccn1,outcome,[6],inactive
C[C@H]1CN([C@@H](C)CO)C(=O)CCCn2nncc2CO[C@H]1CN(C)C(=O)Oc1cccc2ccccc12,outcome,[11],inactive
same,outcome,[14],inactive
same,outcome,[12],inactive
same,outcome,[13],inactive
